An excerpt weighted towards active compounds, which were near 3.9% of everything screened.
BoNT A protease = BoNT/A light chain protease inhibitors, primary screen, biochemical, flow cytometry, MLPCN library | Botulinum neurotoxin type A light chain protease (Clostridium botulinum A str. ATCC 3502) | multiplex microsphere protease substrate cleavage | inhibition, % at 10 µM | hit rate 0.17% among 360,000 | AID 588499, 2011; also: plate controls were buffer without enzyme for full effect and enzyme alone for no effect
Anthrax LF inh2 = Bacillus anthracis LF protease inhibitors, primary screen, biochemical, multiplex microsphere, MLPCN library. AID 588501, 2011. inhibition, % at 10 µM. Lethal factor (Bacillus anthracis), P15917. hit rate 0.12% among 360,000. multiplex microsphere protease cleavage assay; also: plate controls were buffer without enzyme for full effect and enzyme alone for no effect
3CLpro inhibitor = SARS-CoV 3CLpro protease inhibitors, primary screen, biochemical, quenched FRET; recombinant SARS-CoV 3CLpro, quenched FRET peptide cleavage; inhibition, % at 6 µM; hit rate 0.14% among 290,000; AID 1706, 2009; in the data active = inhibition above about 12%
Bead autofluor = counter-screen for toxin protease inhibitors: compound fluorescence; compound autofluorescence counterscreen, microsphere flow cytometry; stronger effect = higher value; fluorescence intensity (concentration not given with the values); hit rate 3.1% among 360,000; in the data active = fluorescence intensity above about 16000; inconclusive = no clear call, values can overlap the other calls
DUSP3 inh = VHR1 phosphatase inhibitors, primary screen, biochemical, absorbance, uHTS; Dual specificity protein phosphatase 3 (Homo sapiens), P51452; recombinant VHR phosphatase, pNPP absorbance; inhibition, % at 13.3 µM; hit rate 0.52% among 290,000; AID 1654, 2009; in the data active = inhibition above about 50%
BoNT-F LC inh = BoNT/F light chain protease inhibitors, primary screen, biochemical, flow cytometry, MLPCN library. hit rate 0.22% among 360,000. Multiplex microsphere protease cleavage assay. Botulinum neurotoxin type F light chain protease (Clostridium botulinum). inhibition, % at 10 µM; in the data active = inhibition above about 35%, passing the limit was not always enough; inconclusive = no clear call, values can overlap the other calls; also: plate controls were buffer without enzyme for full effect and enzyme alone for no effect
Numbers without * were called inactive; ? = inconclusive; nt = no result given. Rule as the data show it, unless noted: active = inhibition above about 30%; inconclusive = no clear call, values can overlap the other calls; inactive = below that.

SMILES	BoNT A protease	Anthrax LF inh2	3CLpro inhibitor	Bead autofluor	DUSP3 inh	BoNT-F LC inh
CNC(=S)NNC(=O)c1cccn(Cc2ccc(Cl)c(Cl)c2)c1=O	1	0	5	22977*	10	-2
O=c1ccc(-c2ccccc2)no1	-1	-7	3	5617	-7	-6
O=C(CCC1COc2ccccc2O1)Nc1ccccn1 (stereo not given)	2	2	-1	4145	2	?
COC(=O)c1cc(C(=O)Nc2ccc(C)cn2)cc([N+](=O)[O-])c1	?	2	-1	22666*	14	-2
COC(=O)Nc1sc2c(c1C(=O)NC1CC1)CCCCCC2	0	-2	-3	16545*	-11	0
CSc1ccccc1C(=O)C1CCCN(C(=O)c2cccc(Cn3cccn3)c2)C1 (stereo not given)	0	2	nt	3852	nt	-4
O=C(c1ccc(NS(=O)(=O)c2cccc([N+](=O)[O-])c2)cc1)N1CCN(C(=O)c2ccco2)CC1	1	13	nt	3504	nt	4
CC(C)C1O/C(=N/C(=O)Nc2ccc(Cl)c(Cl)c2)NC1=O (stereo not given)	3	4	2	6114	2	2
O=c1oc2ccccc2cc1-c1nc(-c2cccs2)cs1	58*	41*	2	8352	-5	32
O=C(c1ccc(Cl)s1)N1CCc2ccccc21	-2	1	-2	20271*	11	-4
Cc1ccc(NC(=O)CN(C)C(=O)CSc2nnc(C)s2)cc1	0	-4	nt	3556	nt	-3
Cc1ccc(N2CC(C(N)=O)CC2=O)cc1 (stereo not given)	?	4	-1	18778*	-1	4
CCCc1ccc(C(=O)NNc2ccccc2F)cc1	0	-3	-1	6462	5	-10
CCC(C)NC(=O)c1cc2c(=O)[nH]c3ccc(C)cc3c2s1 (stereo not given)	-3	-6	1	2897	3	4
CCn1c(SCC(=O)Nc2ccc(C)cc2)nnc1-c1ccccn1	-1	6	1	4299	-8	2
c1ccc(Cn2c(NCc3ccco3)nc3ccccc32)cc1	?	3	5	22272*	-4	5
O=C(Oc1ccccc1)N1CCN(c2ccccc2F)CC1	-2	-1	6	3580	-22	38*
CCOc1cc(C(=O)NCCN2C(=O)S/C(=C\c3cccnc3)C2=O)cc(OCC)c1OCC	0	-1	2	2531	53*	-2
COc1cc2cc(C(c3nnnn3C3CCCCC3)N(C)C3CCCCC3)c(=O)[nH]c2cc1OC (stereo not given)	3	2	5	22356*	29	4
O=C(Oc1ccc(N(Cc2cccs2)C2=NS(=O)(=O)c3ccccc32)cc1)c1ccccc1F	1	-2	0	22943*	-4	-4
Nc1ccnn1C1CCNCC1	8	2	1	19137*	-1	13
C/C(=N\N=c1/scc(C)n1Cc1ccco1)c1cccc([N+](=O)[O-])c1	0	-3	-1	2442	3	-7
CC1(C)OC(=O)C2=C(C[C@@H](CCC(F)(F)F)O[C@H]2c2ccc(F)cc2)O1	-1	-8	nt	6324	nt	-7
CN(C(=O)CSc1nc2c(c(=O)[nH]1)CCCC2)C1CCCCC1	?	-1	-4	20234*	-10	4
CCOC(=O)c1nn(-c2ccc(Cl)cc2)c2nc(CC)c(C#N)c(=O)n12	1	-2	-3	16274*	16	0
SMILES	BoNT A protease	Anthrax LF inh2	3CLpro inhibitor	Bead autofluor	DUSP3 inh	BoNT-F LC inh
CC(=O)NCCc1ccc(C(=O)COC(=O)c2cccs2)cc1	0	-7	nt	4037	nt	-7
Cn1c(=O)[nH]c(=O)c2c1nc(OC(=O)c1ccccc1)n2CC(O)COc1ccccc1 (stereo not given)	-1	-2	-5	2908	-2	14
Cc1c(-c2ccccc2)c(-c2ccc(OCCN(C)C)cc2)n2ccccc12	5	6	nt	5245	nt	-24
O=C1CC(NCc2ccccc2F)C(=O)N1c1ccccc1 (stereo not given)	-1	-2	0	16529*	-10	-2
COc1cc(/C=N/n2cnnc2)ccc1OCc1ccccc1	0	-5	-2	4181	32	1
COc1ccc(S(=O)(=O)NCc2ccncc2)cc1OC	-2	0	1	23943*	-4	-2
CCC1Oc2ccc(C)cc2N(CC(=O)N(Cc2cccnc2)Cc2cccc(F)c2)C1=O (stereo not given)	-2	-5	1	10641	-9	-19
CCOc1ccc(OCCCC(=O)NCCc2ccc(OC)cc2)cc1	2	-1	-4	5278	-11	-2
Cc1onc(-c2ccccc2Cl)c1C(=O)NC(=S)NCC(=O)c1ccccc1	-1	-1	-3	2683	57*	-8
COc1ccc(C(=O)NCC(=O)O)cc1	-2	-4	0	17003*	11	-8
N#Cc1ccc(Oc2nc(C(N)=O)cc(-c3ccccc3)n2)cc1	-5	-2	4	24851*	13	-8
Cc1cccc2cc(CN(CC3CCCO3)C(=O)c3cccnc3)c3nnnn3c12 (stereo not given)	-1	3	1	4403	21	8
Brc1cc2c(cc1C1Nc3ccccc3C3C=CCC31)OCO2 (stereo not given)	0	-1	-1	2442	2	0
O=C(COC(=O)Cc1c(F)cccc1Cl)NC(=O)c1ccccc1	-2	-2	-2	6245	22	4
O=C(CSc1ncnc2c1oc1ccccc12)Nc1cccc(C(F)(F)F)c1	-1	-4	1	5628	42	-5
O=C(CC(=O)c1ccccc1)Nc1cccnc1Cl	0	-3	1	2082	-2	-4
O=C(Nc1ccn(Cc2ccccc2F)n1)c1ccc(COc2ccccc2Cl)cc1	1	-3	7	19484*	33	-2
COc1ccccc1NC(=O)CCN1C(=O)c2ccccc2S1(=O)=O	-2	1	2	4639	26	-6
CC(C)CNC(=S)NNC(=O)c1ccc(OC(F)F)cc1	0	0	-2	23366*	17	0
CC(NCc1cc(Br)ccc1OCC(N)=O)C12CC3CC(CC(C3)C1)C2 (stereo not given)	-68	-36	-1	21485*	18	?
CCCNC(=O)c1cc(C2CCCCN2S(=O)(=O)c2ccccc2)on1 (stereo not given)	0	2	nt	3146	nt	2
Cc1nn(Cc2cccc(C(=O)N3N=C(C(F)F)CC3(O)C(F)F)c2)c(C)c1[N+](=O)[O-] (stereo not given)	-4	0	6	24863*	11	-6
Cc1cc(S(=O)(=O)NCC(C)C)ccc1OCC(=O)N1CCN(Cc2ccccc2)CC1	0	2	-6	3586	26	-1
